# Laboratory results from PubChem BioAssay AID1159580 (chemical genetic matrix, 2015).
# Screen size: about 5,500 compounds; about 2,000 (36%) were called active. Another 18% or so got no clear call; they are omitted. Some of the results follow. Unmarked numbers belong to inactive results. No stated cut-off is given here; in the data, active means normalized growth mostly below about 0.91 (no sharp cut-off); inconclusive means no clear call, values can overlap the other calls; inactive means mostly above about 0.92.
# Test: chemical genetic growth profiling, strain panel (AID 1159580);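 further: tested at 20 µM; growth read once vehicle control cultures reached saturation at 30 °C; 1 = growth at the plate median or of vehicle wells; lower values mean less growth of the strain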
# Conditions: S. cerevisiae deletion strains, growth OD
# [1] = locus YDL101C, strain DUN1, active compounds read low
# [2] = locus YHR030C, strain SLT2, active compounds read low
structure (smiles),measurement,setting,value
O=C(Nc1ccc(OC(F)(F)F)cc1)Nc1cccc(C(=O)O)c1,normalized growth,"locus YAL013W, strain DEP1, active compounds read low",1.01
same,normalized growth,"locus YBR229C, strain ROT2, active compounds read low",0.999
same,normalized growth,"locus YCL061C, strain MRC1, active compounds read low",1.01
same,normalized growth,[1],1.01
same,normalized growth,"locus YDL134C, strain PPH21, active compounds read low",1.04
same,normalized growth,"locus YDR150W, strain NUM1, active compounds read low",0.947
same,normalized growth,"locus YEL061C, strain CIN8, active compounds read low",1.02
same,normalized growth,"locus YGR078C, strain PAC10, active compounds read low",1
same,normalized growth,[2],1.02
same,normalized growth,"locus YHR087W, strain rtc3, active compounds read low",1.02
same,normalized growth,"locus YJL187C, strain SWE1, active compounds read low",1.01
same,normalized growth,"locus YJR043C, strain POL32, active compounds read low",0.974
same,normalized growth,"locus YJR075W, strain HOC1, active compounds read low",1.01
same,normalized growth,"locus YLR039C, strain RIC1, active compounds read low",0.995
same,normalized growth,"locus YLR058C, strain SHM2 (second series), active compounds read low",1.01
same,normalized growth,"locus YLR085C, strain ARP6, active compounds read low",1.07
same,normalized growth,"locus YLR262C, strain YPT6, active compounds read low",0.981
same,normalized growth,"locus YML094W, strain GIM5, active compounds read low",1.02
same,normalized growth,"locus YMR219W, strain ESC1, active compounds read low",1
same,normalized growth,"locus YMR263W, strain SAP30, active compounds read low",1.02
same,normalized growth,"locus YMR307W, strain GAS1, active compounds read low",1.08
same,normalized growth,"locus YNL153C, strain GIM3, active compounds read low",0.988
same,normalized growth,"locus YNL298W, strain CLA4 (second series), active compounds read low",1
same,normalized growth,"locus YNL322C, strain KRE1, active compounds read low",0.999
same,normalized growth,"locus YNR030W, strain Alg12, active compounds read low",1.04
same,normalized growth,"locus YPL055C, strain LGE1, active compounds read low",0.999
same,normalized growth,"locus YPL241C, strain CIN2, active compounds read low",1.03
same,normalized growth,"locus YPR135W, strain CTF4, active compounds read low",0.996
CC1(C)C=Cc2cc(/C(N)=N\OC(=O)Nc3cccc(C(F)(F)F)c3)ccc2O1,normalized growth,"locus YAR019C, strain CDC15, active compounds read low",0.981
same,normalized growth,"locus YBL105C, strain PKC1, active compounds read low",0.982
same,normalized growth,"locus YBR135W, strain CKS1, active compounds read low",0.969
same,normalized growth,"locus YBR136W, strain MEC1, active compounds read low",0.972
same,normalized growth,"locus YBR160W, strain CDC28, active compounds read low",0.977
same,normalized growth,"locus YDL017W, strain CDC7, active compounds read low",0.987
same,normalized growth,"locus YDL028C, strain MPS1, active compounds read low",0.977
same,normalized growth,[1],0.988
same,normalized growth,"locus YDL108W, strain KIN28, active compounds read low",0.977
same,normalized growth,"locus YDL132W, strain cdc53, active compounds read low",0.977
same,normalized growth,"locus YDL214C, strain PRR2, active compounds read low",0.947
same,normalized growth,"locus YDR052C, strain DBF4, active compounds read low",0.989
same,normalized growth,"locus YDR054C, strain cdc34, active compounds read low",0.97
same,normalized growth,"locus YDR226W, strain ADK1, active compounds read low",0.976
same,normalized growth,"locus YDR477W, strain SNF1, active compounds read low",0.967
same,normalized growth,"locus YER123W, strain YCK3, active compounds read low",0.866
same,normalized growth,"locus YER133W, strain GLC7, active compounds read low",0.947
same,normalized growth,"locus YFL009W, strain cdc4, active compounds read low",0.976
same,normalized growth,"locus YFL029C, strain CAK1, active compounds read low",0.982
same,normalized growth,"locus YFR003C, strain YPI1, active compounds read low",0.984
same,normalized growth,"locus YFR019W, strain FAB1, active compounds read low",0.883
same,normalized growth,"locus YFR028C, strain CDC14, active compounds read low",0.978
same,normalized growth,"locus YGR040W, strain KSS1, active compounds read low",0.968
same,normalized growth,"locus YGR052W, strain FMP48, active compounds read low",0.99
same,normalized growth,"locus YGR092W, strain DBF2, active compounds read low",0.854
same,normalized growth,[2],0.426 (active)
same,normalized growth,"locus YHR079C, strain IRE1, active compounds read low",0.825
same,normalized growth,"locus YHR082C, strain KSP1, active compounds read low",0.917
same,normalized growth,"locus YHR205W, strain SCH9, active compounds read low",0.912
same,normalized growth,"locus YIL147C, strain SLN1, active compounds read low",0.98
same,normalized growth,"locus YJL095W, strain BCK1, active compounds read low",0.726
same,normalized growth,"locus YJL128C, strain PBS2, active compounds read low",0.967
same,normalized growth,"locus YJL157C, strain FAR1, active compounds read low",0.96
same,normalized growth,"locus YJR016C, strain ILV3, active compounds read low",0.975
same,normalized growth,"locus YJR066W, strain TOR1 (second series), active compounds read low",0.832
same,normalized growth,"locus YJR066W, strain TOR1, active compounds read low",0.827
same,normalized growth,"locus YKL048C, strain ELM1, active compounds read low",0.934
same,normalized growth,"locus YKL067W, strain YNK1, active compounds read low",0.933
same,normalized growth,"locus YKL101W, strain HSL1, active compounds read low",0.934
same,normalized growth,"locus YKL193C, strain SDS22, active compounds read low",0.979
same,normalized growth,"locus YKL203C, strain TOR2, active compounds read low",0.991
same,normalized growth,"locus YLR113W, strain HOG1, active compounds read low",0.832 (active)
same,normalized growth,"locus YLR133W, strain CKI1, active compounds read low",0.937
same,normalized growth,"locus YLR403W, strain SFP1, active compounds read low",0.949
same,normalized growth,"locus YML070W, strain DAK1, active compounds read low",0.887
same,normalized growth,"locus YMR001C, strain CDC5, active compounds read low",0.98
same,normalized growth,"locus YMR205C, strain PFK2 (second series), active compounds read low",0.93
same,normalized growth,"locus YMR277W, strain FCP1, active compounds read low",0.987
same,normalized growth,"locus YNL006W, strain LST8, active compounds read low",0.985
same,normalized growth,"locus YNL020C, strain ARK1, active compounds read low",0.924
same,normalized growth,"locus YNL161W, strain CBK1, active compounds read low",0.984
same,normalized growth,"locus YNL183C, strain NPR1, active compounds read low",0.801
same,normalized growth,"locus YNL207W, strain RIO2, active compounds read low",0.984
same,normalized growth,"locus YNL222W, strain SSU72, active compounds read low",0.981
same,normalized growth,"locus YNL307C, strain MCK1 (second series), active compounds read low",0.931
same,normalized growth,"locus YOL078W, strain AVO1, active compounds read low",0.976
same,normalized growth,"locus YOL136C, strain PFK27, active compounds read low",0.903
same,normalized growth,"locus YOR061W, strain CKA2, active compounds read low",0.945
same,normalized growth,"locus YOR119C, strain RIO1, active compounds read low",1.04
same,normalized growth,"locus YOR231W, strain MKK1, active compounds read low",0.823
same,normalized growth,"locus YOR329C, strain SCD5, active compounds read low",0.988
same,normalized growth,"locus YPL031C, strain PHO85, active compounds read low",0.935
same,normalized growth,"locus YPL153C, strain RAD53, active compounds read low",0.871
same,normalized growth,"locus YPL204W, strain HRR25, active compounds read low",0.903
same,normalized growth,"locus YPL209C, strain IPL1, active compounds read low",0.98
same,normalized growth,"locus YPL256C, strain CLN2, active compounds read low",0.831 (active)
same,normalized growth,"locus YPR025C, strain CCL1, active compounds read low",0.978
same,normalized growth,"locus YPR106W, strain ISR1, active compounds read low",0.981
same,normalized growth,"locus YPR111W, strain DBF20, active compounds read low",0.963
same,normalized growth,"strain NNK1, active compounds read low",0.993
same,normalized growth,"strain TSCII, active compounds read low",0.979
